MCF10A rereplic = A quantitative high throughput screen for small molecules that induce DNA re-replication in MCF 10a normal breast cells; MCF 10A DNA re-replication, Hoechst nuclear intensity, 48 h; Potency, µM (doses to about 46.1 µM), inactives show at the highest dose activity, positive = re-replication, hits mostly activators; 350,000 tested, 2.9% active; also: potency is read from the fitted curve at half-maximal effect; % of control where 0% means no effect; nearly all actives have a fitted effect of over 50% in size
IL-1B inflam inh = qHTS for Inhibitors of Inflammasome Signaling: IL-1-beta AlphaLISA Primary Screen; THP-1 LPS/ATP IL-1B secretion, AlphaLISA, 16 h; active compounds read low; activity change, % at 57.5 µM; 360,000 tested, 4.7% active; AID 743279, 2014; in the data active = activity change below about -50%; inconclusive = mostly about -30% to -49%; also: % is scaled to controls: 0 for no effect and ±100 for the full control effect
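Secreted IL-1B measured by AlphaLISA bead assay after 16 h compound exposure of THP-1 cells; compounds (final up to 57.5 uM) added 1 h before LPS (250 ng/mL) and ATP (1.25 mM) stimulation; lower signal means less secretion.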
SW480 rereplic = A quantitative high throughput screen for small molecules that induce DNA re-replication in SW480 colon adenocarcinoma cells. SW480 DNA re-replication, Hoechst DNA content imaging, 48 h. Potency, µM (doses to about 46.1 µM), without a hit: at the highest dose re-replication activation, usual class: activators. 340,000 tested, 1.8% active; also: potency is read from the fitted curve at half-maximal effect; % of control where 0% means no effect; nearly all actives have a fitted effect of over 55% in size
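DNA re-replication was detected as more nuclei of elevated Hoechst intensity after 48 hr exposure to compound (23 nL pinned per well of 250 cells).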
Chronic BCR inh = qHTS Assay to Find Inhibitors of Chronic Active B-Cell Receptor Signaling. 340,000 tested, 0.05% active. ABC-DLBCL IkBa-CBG/CBR reporter, luminescence ratio, 4 h. Potency, µM (series often up to 46.1 µM), inactives show at the top dose activity change, negative = inhibition, hits mostly inhibitors. AID 493014, 2011; active = well fitted inhibition curve with a large enough effect in the signal ratio, with a control signal flat, not every such curve was filed as active; inconclusive = small, poorly fitted or top-dose-only effect, or effect the other way, or a change in a side signal; the % refers to the signal ratio;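 also: potency is read from the fitted curve at half-maximal effect; plate controls were basal doxycycline-induced cells for no effect and cells given 10 µM MG132 for full effect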
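Doxycycline induced both beetle luciferases in TMD8 lymphoma cells; IKK-driven degradation limits the IkappaBalpha-fused green signal, while red luminescence normalises for cell number and nonspecific effects. Compounds tested up to 46 uM, 4 hrs.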
TDP1 cell noCPT = qHTS for Inhibitors of human tyrosyl-DNA phosphodiesterase 1 (TDP1): qHTS in cells in absence of CPT | DT40 Tdp1-/- hTDP1 cells, no CPT, ATP luminescence, 48 h | Potency, µM (doses to about 46.2 µM), for the others: at the top dose activity change, negative = growth inhibition, actives largely listed as inhibitors | 420,000 tested, 15% active | AID 686978, 2013; also: potency is read from the fitted curve at half-maximal effect; % is scaled to controls: 0 for no effect and ±100 for the full control effect; nearly all actives have a fitted effect of over 55% in size
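Compound effects on proliferation are scored in DT40 Tdp1-/-;hTDP1 cells in the absence of CPT. ATP levels (CellTiter-Glo luminescence) are recorded after a ≥48 hr, 37 °C incubation.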
DT40 TDP1 CPT = qHTS for Inhibitors of human tyrosyl-DNA phosphodiesterase 1 (TDP1): qHTS in cells in presence of CPT. Potency, µM (doses to about 46.2 µM), for the others: top-dose activity change, negative = growth inhibition, usual class: inhibitors. chicken DT40 Tdp1-/-;hTDP1 cells + 20 nM CPT, ATP luminescence, 48 h. 420,000 tested, 12% active; also: potency is read from the fitted curve at half-maximal effect; % is scaled to controls: 0 for no effect and ±100 for the full control effect; nearly all actives have a fitted effect of over 55% in size
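Chicken DT40 Tdp1-/- cells complemented with human TDP1, 400 cells/well, exposed to compounds plus 20 nM camptothecin for at least 48 h at 37 C; viability read as ATP content by CellTiter-Glo luminescence.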
* hit, by the source's call; ? = inconclusive; · = not tested or not shown; ! = a repeat was not active; [ ] = another dose, or the depositor's remark. An excerpt weighted towards active compounds, which were near 19% of everything screened. Unless noted, calls follow the shape of the dose curve; as a rule, active = well fitted curve in the direction sought with a large enough effect; inconclusive = small, poorly fitted or top-dose-only effect, or another doubt; inactive = no such curve, though single readings can be large; an effect the other way counts as inactive or inconclusive.

SMILES | MCF10A rereplic | IL-1B inflam inh | SW480 rereplic | Chronic BCR inh | TDP1 cell noCPT | DT40 TDP1 CPT
CCOc1ccccc1NC(=O)c1ccc(C(=O)Nc2ccccc2OCC)cc1 | · | · | · | · | -12% | -11%
CCCCCCc1ccc(N2C[C@H](Cc3ccccc3)[C@@H](CC(=O)NCc3ccc(OC)cc3)C2=O)cc1 | -57% | 0 | 10% | -14% | 13µM* | 13µM*
CCCc1[nH]nc2c1C(c1ccc(OC)c(CSC3=NCCS3)c1)C(C#N)=C(N)O2 (stereo not drawn) | ? | -3 | -2% | ? | 21µM* | ?
CCC[C@H]1CN(c2ccc(OC)cc2)C(=O)[C@@H]1CC(=O)NC | · | 18 | · | · | -1% | 1%
CCN1C(=O)[C@H]2[C@@H](c3ccc(-c4ccc(F)cc4)c(OC)c3)N[C@@](Cc3ccccc3)(C(=O)OC)[C@H]2C1=O | 1% | -62* | -30% | -1% | -7% | -18%
Cc1noc(C)c1COc1ccc(C(=O)OCC(=O)N2CC3(C)CC2CC(C)(C)C3)cc1 (stereo not drawn) | ? | 17 | -2% | -3% | 18µM* | ?
COc1ccc(C(=O)N/C(=C\c2cn(C)c3ccccc23)C(=O)OCCN(C)C)cc1 | 1% | 12 | -13% | -3% | -4% | -3%
COc1ccc(-n2c(SC)nc3sc4c(c3c2=O)CCN(C)C4)cc1 | ? | -7 | 15% | 0% | 12µM* | ?
O=C(CN1CCc2ccccc2C1)Nc1cc(S(=O)(=O)N2CCOCC2)ccc1N1CCOCC1 | 9% | -6 | -4% | 0% | 23µM* | 9.2µM*
CSc1ccc(CCNC(=O)CCCn2c(=O)c3cccn3c3ccccc32)cc1 | · | · | · | · | 18µM* | ?
CCC(=O)NC(c1ccco1)c1cc(Cl)c2ccccc2c1O (stereo not drawn) | -3% | · | ? | -7% | · | ·
CCOc1ccccc1OC(=O)CN1C(=O)c2ccccc2C1=O | 7% | -10 | -10% | 4% | 6% | 1%
O=C(Oc1ccc(/C=N/NC(=O)c2ccccc2F)cc1)c1ccccc1 | 1% | -2 | 16% | ? | 12µM* | 9.2µM*
CCC1(O)CC2CN(CCc3c([nH]c4ccccc34)C(C(=O)OC)(c3cc4c(cc3OC)N(C=O)C3C(O)(C(=O)OC)C(OC(C)=O)C5(CC)C=CCN6CCC43C65)C2)C1 (stereo not drawn) | ? | 26 | 0.16µM* | · | 0.15µM* | 0.092µM*
O=C(NCCc1ccc(O)c(O)c1)C1COc2ccccc2O1 (stereo not drawn) | 28% | 29 | ? | ? | ? | 13µM*
CC1=C(\C=C/C(C)=C/C=C\C(C)=C\C(=O)O)C(C)(C)CCC1 | · | · | · | · | 12µM*! | 15µM*!
c1ccc(-n2c3ccccc3c3ccccc32)cc1 | ? | 14 | -7% | ? | ? | ?
Fc1cc(F)c(NC(=S)N2CCOCC2)c(F)c1 | -11% | -4 | -4% | ? | -8% | 1%
O=S(=O)(c1ccc(Cl)cc1)N1CCOCC1 | · | · | · | · | -5% | 9%
CCc1ccc(NC(=O)C2CCN(c3nnc(-n4c(C)ccc4C)s3)CC2)cc1 | · | · | · | · | 23µM* | 16µM*
CC(=O)Nc1ccc(S(=O)(=O)NCCC(=O)OCc2ccccc2F)cc1 | -4% | -26 | ? | -2% | -1% | -22%
O=C(CN(Cc1ccco1)C(=O)c1cccc(Cl)c1)Nc1c(Cl)cc(Cl)cc1Cl | 2% | 34 | 4% | 1% | ? | 26µM*
Cc1ccc(S(=O)(=O)N2C[C@]3(O)C[C@@H]4C(=O)N(c5ccccc5)C(=O)[C@@H]4C[C@]3(OC(=O)Nc3c(C)noc3C)C2)cc1 | · | -12 | · | · | -5% | -3%
CC(=O)Nc1ccc(Nc2ncnc3c2cnn3-c2ccccc2)cc1 | 24% | -16 | -2% | ? | ? | ?
O=C1NC(=Nc2ccccc2)S/C1=C/c1cccnc1 | 0% | -7 | 0% | ? | -9% | 19%
SMILES | MCF10A rereplic | IL-1B inflam inh | SW480 rereplic | Chronic BCR inh | TDP1 cell noCPT | DT40 TDP1 CPT
Cc1cc(C(=O)CSc2nnc(-c3ccccc3)o2)c(C)n1CC1COc2ccccc2O1 (stereo not drawn) | ? | 0 | 1%[9.22 µM] | 9% | ? | ?
Cc1occc1C(=O)N1CCCC(CCC(=O)NCc2ccc(F)c(F)c2)C1 (stereo not drawn) | -1% | 5 | -2% | -1% | 21µM* | ?
CC(C)(C)N(Cc1ccccc1)C(=O)CSc1nnc(CNc2ccc(F)cc2)o1 | 10% | -6 | 25% | · | ? | 11µM*
Fc1ccc(-n2ncc3c(NC4CCCCCC4)ncnc32)cc1 | · | · | · | ? | 23µM* | 23µM*
COc1cc(CNCCc2ccccc2)cc(Br)c1OCC(=O)Nc1ccccc1C | ? | -67* | ? | 1% | 26µM* | ?
Cc1ccc(S(=O)(=O)N(C)C)cc1-n1c(SCC(=O)Nc2ccc(F)cc2Cl)nc2ccccc2c1=O | 1% | 13 | -5% | ? | 16µM* | 21µM*
c1ccc2c(c1)CCN(c1nc(CN3CCOCC3)nc3sc4c(c13)CCCC4)C2 | ? | -51* | -4% | 1% | 16µM* | 23µM*
C=CCNC(=O)/C(C#N)=C\c1cc(Cl)c(OCC)c(OC)c1 | 11% | -91* | -1% | 0% | ? | ?
c1ccc(-c2cc(-c3nnc4n3N=C(c3ccc5ccccc5c3)CS4)[nH]n2)cc1 | 4.1µM* | -64* | ? | ? | ? | ?
Cc1sc(NC(=O)c2ccco2)c(C(Nc2ccccn2)c2ccccc2)c1C (stereo not drawn) | ? | -51* | 11% | ? | ? | -15%
O=S(=O)(c1ccc(Oc2ncnc3scc(-c4ccccc4)c23)cc1)N1CCOCC1 | 21µM* | -10 | 10% | -7% | 18µM* | 23µM*
Cn1c(SCc2ccc(C(C)(C)C)cc2)nnc1C1COc2ccccc2O1 (stereo not drawn) | 21µM* | -16 | ? | 5% | ? | -25%
S=C(NCC1CCCO1)c1ccc(Br)cc1 (stereo not drawn) | ? | -84* | -12% | ? | ? | ?
CN(C(=O)c1cccc(NC(=O)Cc2cccc(NC(=O)C3CCN(C(=O)c4ccccc4)CC3)c2)c1)C1CC1 | -8% | -15 | -5% | · | -27% | -20%
CCO[C@H]1OC(C(=O)NCc2nc3ccccc3[nH]2)=C[C@@H](c2ccccc2)[C@@H]1CCCO | 1% | -8 | 6% | 6% | ? | ?
COC(=O)c1ccccc1NC(=O)CCC(=O)N1CCOc2ccccc21 | · | · | · | · | -29% | -20%
CCOC(=O)c1ccc(S(=O)(=O)N2CCN(C(=O)c3nn(C)c(=O)c4ccccc34)CC2)cc1 | 8% | 6 | -91% | -7% | ? | -25%
